For 39 molecules, growth results are on record in PubChem BioAssay (NCI).

Where “and” joins values, the source holds several entries; their conditions need not be identical. Equal values may be shown once. The panel holds about 83,000 compounds, 20% with a hit somewhere; the sample as a whole holds those more often.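 Single-concentration screen, 48 h exposure, 96-well plates. Endpoint: percent growth. Below 10 = active.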 Calls of active or inactive are those of the source.

This assay relates to MCF7 breast. Nature of the assay: NCI-60 one-dose screen, 48 h (100 = growth as untreated, 0 = no growth, -100 = all killed). Particulars: 10 µM unless noted.
For `COc1ccc(-c2coc3c4c(ccc3c2=O)OCO4)cc1OC`, the growth was 53.7% [100 µM] (inactive) and 32.9% [100 µM] (inactive).
The value for `Cc1coc2c1C(OC(=O)C(C)C)C1(C)C(C)CCC(O)C1C2=O` (centres undefined) was 21.2% [100 µM] (inactive) and 6.5% [100 µM] (active); that for `O=C(O)COc1cc(-c2ccccc2F)nc2cc3c(cc12)OCO3` was 86.4% [100 µM] (inactive) and 58% [100 µM] (inactive).
Then `COC(=O)C(=O)C(C(=O)C(=O)Nc1ccc(Cl)c(Cl)c1)c1nc2ccc(C(=O)c3ccccc3)cc2[nH]c1=O` (centres undefined), with 32.4% [100 µM] (inactive) and 5.18% [100 µM] (active).
Then `COc1cc([C@H]2OC[C@@H]3C(c4cc(OC)c5c(c4)OCO5)OC[C@H]23)cc(OC)c1OC` (some centres undefined), with 67.2% [100 µM] (inactive) and 7.31% [100 µM] (active).
With `Cc1ccc(NC2=N/C(=C/c3ccccc3)C(Cl)=N2)cc1`, the growth is 71.3% [100 µM] (inactive) and 75.4% [100 µM] (inactive).
Then `O=C1c2ccccc2-c2c1c1ccccc1c(=O)n2-c1cccnc1`, with 21.1% [100 µM] (inactive) and 3.24% [100 µM] (active); and `N#Cc1c(N)oc(-c2cccc([N+](=O)[O-])c2)c1C#N`, with 12.3% [100 µM] (inactive) and -50% [100 µM] (active); and `CCn1c2c(c3ccccc3c1=O)C(=O)c1ccccc1-2`, with 71.7% [100 µM] (inactive) and 21% [100 µM] (inactive).
The value for `COc1cc(C)c2c(c1C=O)Oc1c(c(C)c(O)c3c1C(O)OC3=O)OC2=O` (centres undefined) was 1.49% [100 µM] (active) and 87.3% [100 µM] (inactive); that for `CCCCCCSC[C@H](OC(C)=O)[C@@H](OC(C)=O)[C@@H](OC(C)=O)[C@@H](COC(C)=O)OC(C)=O` was 28.8% [100 µM] (inactive) and 79.7% [100 µM] (inactive).
Then `Cc1ccc(/C=N/Nc2cnccn2)s1`, with 14.7% [100 µM] (inactive) and 4.18% [100 µM] (active); and `Cn1c2c(c3ccccc3c1=O)C(=O)c1ccccc1-2`, with 26.8% [100 µM] (inactive) and 7.69% [100 µM] (active); and `N#Cc1nc(C(F)(F)F)oc1N`, with 66.3% [100 µM] (inactive) and 98.4% [100 µM] (inactive).
In the case of `N#CC1(C#N)C2CCCCC23OC(=N)C1(C#N)C(c1ccco1)O3` (centres undefined), the growth was -54% [100 µM] (active).
On to `CC/C(Cl)=N\OC(=O)Nc1ccc(OC)cc1`, for which the growth is -75.9% [100 µM] (active) and -79.9% [100 µM] (active).
In the case of `Cc1ccc2c(sc(-c3ccc4c(c3)sc(-c3ccc5c(c3)sc(-c3ccc(N(C)C)cc3)[n+]5C)[n+]4C)[n+]2C)c1S(=O)(=O)O` (tested in a mixture with another compound), the growth is 35.5% [100 µM] (inactive) and -81.2% [100 µM] (active).
The value for `Cc1ccc(/C=C2/N=C(N/N=C\c3ccccc3)NC2=O)cc1` was 1.56% [100 µM] (active) and 22.5% [100 µM] (inactive); that for `COc1cc(Oc2c(C)c(Cl)c(OC)c(Cl)c2OC)c2c(c1Cl)COC2=O` was -6.77% [100 µM] (active) and -26.7% [100 µM] (active); that for `Cc1ccc(/C=N/Nc2nc3ccccc3s2)s1` was 2.03% [100 µM] (active) and 4.5% [100 µM] (active).
The value for `Cc1ccc(OCC2OC(n3cnc4nc(Cl)nc(Cl)c43)CC2Oc2ccc(C)cc2)cc1` (centres undefined) was 0.206% [100 µM] (active) and -99.2% [100 µM] (active); that for `CCCCCCCCCC(O)CC(=O)c1c(O)cccc1O` (centres undefined) was -63.9% [100 µM] (active) and -46.7% [100 µM] (active).
The value for `O=C(O)CCCC(=O)Nn1c(Cc2ccc(Cl)cc2)n[nH]c1=O` was 78.3% [100 µM] (inactive) and 78.8% [100 µM] (inactive).
Turning to `CC1(C)S[C@H](CN)N[C@H]1C(=O)OC(c1ccccc1)c1ccccc1`, the growth is -8.91% [100 µM] (active) and -100% [100 µM] (active).
The value for `NNc1[nH]c(=S)[nH]c1C(N)=O` was 98.4% [100 µM] (inactive) and 70.9% [100 µM] (inactive); that for `COC(=O)C1=CO[C@@H](OC2OC(CO)C(O)C(O)C2O)[C@H]2[C@@H](C)[C@@H](O)[C@@H](O)[C@@H]12` (some centres undefined) was 95.3% [100 µM] (inactive) and 91.8% [100 µM] (inactive); that for `COc1ccccc1-c1n[nH]c(-c2ccccc2O)n1` was 61.5% [100 µM] (inactive) and 21.6% [100 µM] (inactive).
Then `COc1cc2oc3c(c(=O)c2c(O)c1/C=C/C(C)C)CCC(C)(C)Oc1cc(O)ccc1-3`, with -61% [100 µM] (active) and -100% [100 µM] (active); and `CN(C)c1ccc(/C=N/n2c(-c3ccccc3)nc3ccccc3c2=O)cc1`, with 40.4% [100 µM] (inactive) and 21.1% [100 µM] (inactive).
Then `C=CC(COC(=O)C(C)(C)OC(C)=O)c1ccc(OC(=O)C(C)C)c(OC)c1` (centres undefined), with -68.4% [100 µM] (active) and -69% [100 µM] (active); and `CO/C(N)=C(\C#N)N=Cc1ccc2ccccc2c1`, with 8.6% [100 µM] (active) and 1.15% [100 µM] (active); and `N#CC1(C#N)C2CCCCC23OC(=N)C1(C#N)C(c1ccccc1)O3` (centres undefined), with -47% [100 µM] (active).
For the molecule `C[C@@H]1C[C@@H]2OC(=O)[C@]3(C)[C@H]2[C@@H](OC3(C)O)[C@]2(C)C(=O)C=C[C@@H]12` (some centres undefined), the growth is -67.1% [100 µM] (active) and -81.7% [100 µM] (active).
The value for `CC(C)=CCc1cc(C2COc3cc4c(c(O)c3C2=O)C=CC(C)(C)O4)c(O)cc1O` (centres undefined) was -75.7% [100 µM] (active) and -83.3% [100 µM] (active); that for `C=C1C(=O)OC2CC(C)C3(O)CCC(=O)C3(C)CC12` (centres undefined) was 13.7% [100 µM] (inactive) and 3.19% [100 µM] (active).
The value for `CC(C)CCCC(C)[C@H]1CC[C@H]2[C@@H]3CC[C@H]4C[C@@H](CCC=C(c5cc(Cl)c(O)c(C(=O)O)c5)c5cc(Cl)c(O)c(C(=O)O)c5)CC[C@]4(C)[C@H]3CC[C@]12C` (some centres undefined) (tested in a mixture with another compound) was 97.3% [50 µM] (inactive); that for `CNC(=S)/C(=N\Nc1nc[nH]c1C(N)=O)C(N)=S` was 10.6% [100 µM] (inactive) and 4.26% [100 µM] (active).
Turning to `COc1cc2c(cc1-c1coc3cc(O)ccc3c1=O)OCO2`, the growth is 67.5% [100 µM] (inactive) and 58.5% [100 µM] (inactive).
Then `Cc1ccc(OC2CC(n3cnc4ncnc(Cl)c43)OC2Oc2ccc(C)cc2)cc1` (centres undefined), with 8.44% [100 µM] (active) and -95.4% [100 µM] (active).
